In the library only some 2.5% were active in any assay of this set; here they are far more common.
MEKK3 PB1 HTS: modulators (inhibitors or enhancers) of MEK5 binding to human MEKK3 PB1 domain | bead-based flow cytometry, Alexa488-MEK5 binding to MEKK3; actives lie on both sides; 0 = blocked by unlabeled MEK5, 100 = vehicle | binding response (% of control), % at 10 µM | 290,000 tested, 1.4% active | AID 1529;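 active = binding response more than 3 SD above or below the average of its plate-row segment, actives on both sides; inconclusive = wells at one plate position flagged as instrument error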;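 note: Alexa488 bead fluorescence after subtracting the streptavidin-only scavenger bead signal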
MEKK2 mut-MEK5: signal of MEK5 binding to mutant human MEKK2 PB1 domain; bead flow cytometry, Alexa488-MEK5 binding to MEKK2 mutant; percent response, % at 10 µM; 290,000 tested, 0.35% active; AID 1530; in the data active = percent response above about 24%, passing the limit was not always enough
Rce1 inh: inhibitors of yeast Ras-converting enzyme. Q03530. yeast membranes, quenched prenylated peptide cleavage fluorescence. AID 2563. calls only. 290,000 tested, 0.27% active;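 active = fall in fluorescence gain of 50% or more versus controls, with final raw signal at or below 3038400; inconclusive = same 50% fall but final raw signal above 3038400; inactive = fall in fluorescence gain under 50%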;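 note: plate controls were neutral control wells for no effect and wells lacking membranes for full effect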
MEKK2 WT-MEK5: raises or lowers MEK5 binding to wildtype human MEKK2 PB1 domain. Q9Y2U5. bead flow cytometry, Alexa488-MEK5 binding to MEKK2 WT; actives lie on both sides. binding response (% of control), % at 10 µM. 290,000 tested, 1.1% active; in the data active = binding response below about 67% or above about 130%; inconclusive = no clear call, values can overlap the other calls; inactive = in between
UBC13 inh: inhibitors of human UBC13 polyubiquitin chain formation; P61088; TR-FRET; inhibition, % at 20 µM; 330,000 tested, 0.47% active; in the data active = inhibition above about 45%, passing the limit was not always enough; inconclusive = no clear call, values can overlap the other calls
Target sequence (P61088 whole entry, looked up): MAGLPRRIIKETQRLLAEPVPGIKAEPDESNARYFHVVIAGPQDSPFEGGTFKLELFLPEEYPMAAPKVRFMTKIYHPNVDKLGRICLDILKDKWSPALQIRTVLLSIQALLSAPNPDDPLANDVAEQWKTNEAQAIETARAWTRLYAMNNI
Casp3 UBC13 ctr: counter-screen for UBC13 inhibitors: human caspase-3 inhibition; shares compounds with UBC13 inh; inhibition, % at 20 µM; Recombinant caspase-3, Caspase-Glo 3/7 luminescence, 60 min; 1,400 tested, 4% active; AID 488856;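 active = mean inhibition across replicates above about 26%, limit read from the data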;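 note: plate controls were DMSO with caspase-3 for no effect and DMSO wells lacking enzyme for full effect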
Target sequence (P42574 whole entry, looked up): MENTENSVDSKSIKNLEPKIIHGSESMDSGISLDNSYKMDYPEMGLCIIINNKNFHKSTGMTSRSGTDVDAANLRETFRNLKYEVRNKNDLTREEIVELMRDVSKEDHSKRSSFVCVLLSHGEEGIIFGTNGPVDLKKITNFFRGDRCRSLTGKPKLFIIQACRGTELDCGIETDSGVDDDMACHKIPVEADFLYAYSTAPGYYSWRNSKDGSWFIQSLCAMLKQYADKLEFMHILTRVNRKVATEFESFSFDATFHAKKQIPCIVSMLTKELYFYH
UBC13 confirm: confirmation of human UBC13 polyubiquitin inhibitors. shares compounds with UBC13 inh. UBC13 polyubiquitination, TR-FRET, biochemical. inhibition, % at 10 µM. 1,400 tested, 68% active. AID 488859; in the data active = inhibition above about 45%; inconclusive = no clear call, values can overlap the other calls
An asterisk follows results filed as active; i = inactive; ? = inconclusive; nt = not tested or not shown.

SMILES	MEKK3 PB1 HTS	MEKK2 mut-MEK5	Rce1 inh	MEKK2 WT-MEK5	UBC13 inh	Casp3 UBC13 ctr	UBC13 confirm
O=C(Nc1ccc2c(c1)OCO2)c1n[nH]c(=O)c2ccccc12	95	-17	i	92	3	nt	nt
Cc1ccccc1C(=O)NC(=S)NCC(=O)c1ccccc1	103	3	i	105	6	nt	nt
Oc1cc(Nc2ccncc2)cc2cccnc12	nt	nt	nt	nt	104*	-2	109*
COc1cccc2sc(N(CCCN(C)C)C(=O)c3ccc(S(=O)(=O)N4CCc5ccccc5C4)cc3)nc12	107	38*	i	192*	64*	-4	99*
CCn1c(NC(C)=O)c(-c2ccccc2Cl)c(=O)c2ccccc21	104	2	i	104	5	nt	nt
O=C(Cn1nc(C(F)(F)F)cc1C1CC1)NCc1ccccc1F	107	0	i	116	7	nt	nt
O/N=C/c1cn(-c2ccccc2)nc1-c1ccc2c(c1)OCCO2	104	1	i	104	46*	-2	48*
CC1CC(C)CN(C(=O)CSc2nnc(N)s2)C1 (stereo unspecified)	101	-2	i	102	3	nt	nt
COc1ccc(OC)c2sc(N(CCCN(C)C)C(=O)c3ccc(S(=O)(=O)N4CCc5ccccc5C4)cc3)nc12	nt	nt	i	nt	100*	-2	118*
CCc1nc2ccccc2c(C(=O)OCc2nc3ccccc3c(=O)[nH]2)c1C	nt	nt	nt	nt	62*	1	58*
Cn1c(=O)cc(N2CCCCC2)[nH]c1=O	106	5	i	105	-5	nt	nt
C#CCOCCOCCOCCNc1nc(N2CCN(C(=O)CCCCCCCCCCNC(=O)[C@@H](CCC(=O)O)n3cc(CCCCCN)nn3)CC2)nc(N2CCN(C(=O)CCCCCCCCCCNC(=O)[C@H](CCCCN)n3cc(C[C@@H](C)CC)nn3)CC2)n1	nt	nt	nt	nt	120*	-2	124*
CC(=O)N[C@@H](Cc1ccc(O)cc1)CN1C(N)=NC[C@@H]1CC(C)C	103	12	i	108	2	nt	nt
Nc1ncnc2c1cnn2-c1ccccc1	104	1	i	105	10	nt	nt
Cc1cccc(C(=O)Oc2ccc(/C=N/NC(=O)Cc3ccc([N+](=O)[O-])cc3)cc2)c1	94	-1	i	97	86*	0	61*
COc1ccc(C(=O)NNC(=O)OC(C)(C)C)cc1	86	-23	i	92	1	nt	nt
Cc1nccn1CCCN1C(=O)OC2(CCCCC2)C1(C)O (stereo unspecified)	104	1	i	108	0	nt	nt
CN(C(=S)Nc1ccc(Oc2ccccc2)cc1)c1ccc(O)cc1	115	4	i	105	nt	nt	nt
O=C(Nc1ccc(F)c(Cl)c1)C1CCN(c2ncnc3c2nc2n3CCCCC2)CC1	104	2	i	104	74*	6	75*
COC(=O)c1cc(CNC(=O)Cc2ccsc2)ccc1OC	101	3	i	97	-3	nt	nt
Cc1cccc(C)c1NC(=O)COC(=O)c1ccc(N2CCCC2)c([N+](=O)[O-])c1	100	-1	i	100	4	nt	nt
COc1ccc(-c2cc(=O)c3c(O)c(OC)c(O)cc3o2)cc1	97	0	i	99	3	nt	nt
CCc1ccc(NC(=O)Cn2c(=O)n(CCC(=O)NC3CCN(Cc4ccccc4)CC3)c(=O)c3ccccc32)cc1	93	9	i	115	16	nt	nt
CCC(=O)N1c2ccc(S(=O)(=O)NCCc3ccc(OC)c(OC)c3)cc2CC1C (stereo unspecified)	97	-2	i	97	-5	nt	nt
O=C(Nc1nccs1)c1cc(-c2ccncc2)nc2ccccc12	107	0	i	100	-8	nt	nt
SMILES	MEKK3 PB1 HTS	MEKK2 mut-MEK5	Rce1 inh	MEKK2 WT-MEK5	UBC13 inh	Casp3 UBC13 ctr	UBC13 confirm
N=c1n(CCN2CCCCC2)c2ccccc2n1CC(O)c1cccc(Br)c1 (stereo unspecified)	97	20	i	129	13	nt	nt
C=C[C@](C)(CC[C@@]1(C)C(C)CC(OC2OC(C)C(OC3OC(COC(C)=O)C(O)C(O)C3O)C(O)C2O)[C@@]2(C)C(C)=CCCC12)OC1OC(C)C(O[C@@H]2O[C@@H](C)C(O)C(O)[C@H]2O)C(O)C1O (stereo partly specified)	nt	nt	nt	nt	54*	2	58*
O=C(Nc1ccc(N2CCOCC2)c(Cl)c1)c1cccnc1	101	2	i	98	-4	nt	nt
CCC(=O)NC(=S)NNC(=O)c1ccc([N+](=O)[O-])cc1	99	2	i	96	68*	4	87*
O=S(=O)(c1ccccc1)N1CCN(c2ncccn2)CC1	102	10	i	101	-3	nt	nt
CCCC[C@@H](CN[C@H](C)CNC)NCC1CCC(C(C)(C)C)CC1 (stereo partly specified)	108	2	i	131	61*	-2	14
COc1ccc2cc1Oc1ccc(cc1)C[C@H]1c3c(cc(OC)c4c3Oc3c(ccc5c3[C@H](C2)N(C)CC5)O4)CCN1C	nt	nt	nt	nt	80*	0	78*
Cc1ccc(/C=C/C(=O)NC2CCS(=O)(=O)C2)cc1 (stereo unspecified)	104	0	i	101	-7	nt	nt
CSCCC(NC(=O)COc1ccccc1)C(=O)N1CCC(C(N)=O)CC1 (stereo unspecified)	nt	nt	nt	nt	68*	2	86*
CCc1ccccc1OCC(=O)OCC(=O)Nc1cc(C)on1	nt	nt	nt	nt	48*	6	16
Cc1cc(C)cc(NC(=S)N2CCC(NC(=O)c3ccccc3C)CC2)c1	101	-4	i	98	2	nt	nt
N[C@@H](CO)c1cn([C@@H](Cc2cc3ccccc3[nH]2)C(=O)N2CCNCC2)nn1	96	6	i	121	101*	-2	107*
CC(C)(C)N(CC(=O)NC1CCCCC1)C(=O)CS(=O)CC(=O)Nc1ccc(F)cc1 (stereo unspecified)	99	-2	i	99	0	nt	nt
N#Cc1ccc(Nc2nc(-c3ccc(O)cc3O)cs2)cc1C(F)(F)F	nt	nt	nt	nt	68*	-1	55*
